Test results published in PubChem BioAssay.
Active and inactive are the calls of the source.

What was measured:
[1] = system: Human papillomavirus type 1a protein E7 (residues 44-93); test: HPV1a E7 fragment binders on microarrays, primary screen, biochemical, small-molecule microarray, residues 44-93, 635 nm fluorescence (AID 1108); conditions: small-molecule microarray binding, fluorescence 635 nm; higher = more signal;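 further: E7 fragment applied at 1 µg/mL in TBST for 1 h at 4 C; score combines spot fluorescence with its signal to noise ratio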
[2] = modulators of HCV replicon luciferase signal, primary screen, HCV replication inhibitor project, Huh7 cells, luciferase reporter (AID 1109); conditions: 48 h, higher = more signal;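 further: huh7 hepatoma cells harbouring a luciferase neomycin HCV replicon reporter; luciferase luminescence as measure of HCV replicon replication; test concentration not given here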
[3] = target: Left-right determination factor 2 (Homo sapiens) (UniProt O00292); test: LEFTY2 binders on small-molecule microarrays, primary screen, biochemical, small-molecule microarray, 635 nm fluorescence scan (AID 1110); conditions: LEFTY2 binding, higher = more signal
Sequence of Left-right determination factor 2 (Homo sapiens) (O00292 whole entry, looked up): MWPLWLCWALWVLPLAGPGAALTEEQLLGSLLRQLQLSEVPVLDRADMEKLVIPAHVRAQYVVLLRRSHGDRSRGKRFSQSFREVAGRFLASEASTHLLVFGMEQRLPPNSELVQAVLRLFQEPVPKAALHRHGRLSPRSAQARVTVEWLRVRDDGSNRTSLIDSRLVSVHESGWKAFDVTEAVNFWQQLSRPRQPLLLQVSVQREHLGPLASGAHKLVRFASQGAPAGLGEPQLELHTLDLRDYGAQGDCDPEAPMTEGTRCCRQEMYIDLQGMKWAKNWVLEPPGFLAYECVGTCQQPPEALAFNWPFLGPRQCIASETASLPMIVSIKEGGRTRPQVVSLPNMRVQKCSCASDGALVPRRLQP

[4] = target: Calmodulin-1 (Homo sapiens) (UniProt P0DP23); test: CALM1 binders on microarrays, EGTA buffer, profiling panel, biochemical, small-molecule microarray, Cy5-labelled CALM1 (AID 1111); conditions: Cy5-CALM1 binding fluorescence, higher = more signal;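 further: labelled calmodulin applied in Tris saline Tween buffer holding calcium plus EGTA and DTT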
[5] = target: Calmodulin-1 (Homo sapiens) (UniProt P0DP23); test: calcium-bound CALM1 binders on microarrays, profiling panel, artefact control for SMM control-protein annotation, biochemical, small-molecule microarray, Cy5-labelled CALM1, plus calcium (AID 1112); conditions: Cy5-CALM1 binding fluorescence, higher = more signal;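 further: score merges spot fluorescence with signal to noise from triplicate slides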
[6] = small-molecule microarray binders of probe aWnt5a, primary screen, biochemical, biotinylated probe, 635/667 nm fluorescence (AID 1113); conditions: higher = more signal;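 further: score merges 667 nm fluorescence intensity with signal-to-noise per printed feature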
[7] = small-molecule microarray binders of probe aShh, primary screen, biochemical, biotinylated probe, 635/667 nm fluorescence (AID 1114); conditions: higher = more signal;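 further: probe is biotin-labelled aShh protein from a stem cell growth factor screen; measures binding of labelled protein to compounds printed on the slide; score merges feature fluorescence at 667 nm with signal-to-noise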
[8] = small-molecule microarray binders of probe aNog, primary screen, biochemical, biotinylated probe, 635/667 nm fluorescence (AID 1115); conditions: higher = more signal;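 further: probe is biotinylated aNog protein used at 0.15 µg/mL for 1 h at 4 C; z-score combines 667 nm fluorescence of each spot with its signal to noise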
[9] = target: Torsin-1A-interacting protein 1 (Homo sapiens) (UniProt Q5JTV8); test: LAP1 binders from COS7 cell lysate, primary screen, small-molecule microarray, 635/667 nm fluorescence (AID 1116); conditions: COS7-hLAP1 lysate binding, 635 nm fluorescence, higher = more signal
Sequence of Torsin-1A-interacting protein 1 (Homo sapiens) (Q5JTV8 whole entry, looked up): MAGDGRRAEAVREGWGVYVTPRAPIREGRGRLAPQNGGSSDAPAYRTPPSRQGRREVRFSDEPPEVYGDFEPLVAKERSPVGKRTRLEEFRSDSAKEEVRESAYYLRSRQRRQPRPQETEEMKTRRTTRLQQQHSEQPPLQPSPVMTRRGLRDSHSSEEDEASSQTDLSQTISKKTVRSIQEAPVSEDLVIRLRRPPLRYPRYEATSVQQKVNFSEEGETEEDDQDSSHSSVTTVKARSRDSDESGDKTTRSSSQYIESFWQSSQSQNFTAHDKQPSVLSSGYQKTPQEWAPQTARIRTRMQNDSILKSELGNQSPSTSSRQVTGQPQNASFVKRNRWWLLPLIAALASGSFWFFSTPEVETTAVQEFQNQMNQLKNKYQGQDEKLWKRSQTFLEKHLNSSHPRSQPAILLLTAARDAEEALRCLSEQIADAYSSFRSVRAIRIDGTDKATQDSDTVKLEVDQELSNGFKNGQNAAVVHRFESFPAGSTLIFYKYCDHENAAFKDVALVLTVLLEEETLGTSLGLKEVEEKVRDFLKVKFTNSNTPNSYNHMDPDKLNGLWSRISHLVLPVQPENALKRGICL

[10] = target: Alpha-bungarotoxin (Bungarus multicinctus) (UniProt P60615); test: alpha-bungarotoxin binders on microarray, profiling panel, artefact control for SMM control protein annotation, biochemical, small-molecule microarray, Alexa647 label, 635/667 nm fluorescence (AID 1117); conditions: alpha-BTX-A647 binding fluorescence, higher = more signal
Sequence of Alpha-bungarotoxin (Bungarus multicinctus) (P60615 whole entry, looked up): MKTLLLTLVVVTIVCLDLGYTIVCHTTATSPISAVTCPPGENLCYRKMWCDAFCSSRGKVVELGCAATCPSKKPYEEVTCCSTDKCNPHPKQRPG

[11] = target: Albumin (Bos taurus) (UniProt P02769); test: bovine serum albumin binders on microarray, profiling panel, artefact control for SMM control protein annotation, biochemical, small-molecule microarray, Alexa647 label, 635/667 nm fluorescence (AID 1118); conditions: BSA-A647 binding, fluorescence 635 nm, higher = more signal;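 further: score merges 667 nm emission intensity and signal-to-noise per printed compound spot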
Sequence of Albumin (Bos taurus) (P02769 whole entry, looked up): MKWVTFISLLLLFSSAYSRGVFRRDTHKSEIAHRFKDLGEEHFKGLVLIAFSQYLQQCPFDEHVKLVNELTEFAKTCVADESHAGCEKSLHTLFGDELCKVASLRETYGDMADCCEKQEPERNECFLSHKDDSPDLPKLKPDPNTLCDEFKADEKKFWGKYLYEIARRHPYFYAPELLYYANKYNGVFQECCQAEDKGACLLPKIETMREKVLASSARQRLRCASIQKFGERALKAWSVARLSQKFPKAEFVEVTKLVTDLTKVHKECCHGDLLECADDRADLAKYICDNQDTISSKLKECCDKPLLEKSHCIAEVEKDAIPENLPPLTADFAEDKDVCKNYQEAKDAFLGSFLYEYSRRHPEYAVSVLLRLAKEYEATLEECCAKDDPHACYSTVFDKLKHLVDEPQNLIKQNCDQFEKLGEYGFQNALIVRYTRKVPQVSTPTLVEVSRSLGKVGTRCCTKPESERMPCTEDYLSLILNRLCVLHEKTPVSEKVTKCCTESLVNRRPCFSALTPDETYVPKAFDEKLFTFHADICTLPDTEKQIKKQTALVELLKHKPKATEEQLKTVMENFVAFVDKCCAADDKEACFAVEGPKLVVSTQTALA

[12] = small-molecule microarray binders of probe aXIP, primary screen, biochemical, NeuroSMM set, 635/667 nm fluorescence (AID 1119); conditions: higher = more signal, called active from +8 up or from −8 down;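 further: probe is the protein aXip251-270 applied at 1 µg/mL to compound-printed slides; binding of probe to printed compounds measured as 667 nm fluorescence plus signal to noise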
[13] = small-molecule binders of probe aNOTCH3, primary screen, biochemical, small-molecule microarray, 635/667 nm fluorescence (AID 1120); conditions: higher = more signal;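 further: probe is a biotin-tagged antibody raised against NOTCH3 rather than NOTCH3 protein; score merges spot fluorescence near 667 nm with spot signal to noise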
[14] = small-molecule binders of probe aNOTCH2, primary screen, biochemical, small-molecule microarray, 635/667 nm fluorescence (AID 1121); conditions: higher = more signal;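 further: score merges feature fluorescence read at 667 nm with its signal to noise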
[15] = target: Carbonic anhydrase 2 (Homo sapiens) (UniProt P00918); test: CAII small-molecule binders, profiling panel, biochemical, small-molecule microarray, Alexa647-labelled CAII (AID 1122); conditions: CAII-A647 binding fluorescence, higher = more signal
[16] = COS7 lysate on small-molecule microarray, probe aHis, 635 nm (AID 1123); conditions: COS7 cell lysate, fluorescence, higher = more signal;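 further: z-score combines 667nm fluorescence intensity with signal-to-noise per printed compound spot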
[17] = compound binding in COS7 lysate, probe aLAP1, primary screen, cell lysate, small-molecule microarray (AID 1124); conditions: probe aLAP1, fluorescence, higher = more signal;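 further: lysate comes from COS7 cells expressing LAP1 and is applied at 0.3 µg/mL; score merges spot fluorescence near 667 nm with signal-to-noise over triplicate slides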
[18] = system: Sam68 (KHDRBS1); test: Sam68 small-molecule binders, primary screen, biochemical, small-molecule microarray, 635 nm fluorescence (AID 1125); conditions: small-molecule microarray binding, higher = more signal;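 further: score merges 667 nm channel intensity with signal to noise over triplicate slides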
[19] = system: Chordin-like protein 2 (CHRDL2); test: CHRDL2 small-molecule binders, primary screen, biochemical, small-molecule microarray, 635 nm fluorescence (AID 1126); conditions: small-molecule microarray binding, fluorescence 635 nm; higher = more signal;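 further: printed compound slides probed with Chrdl2 protein at 4 µg/mL for 1 h at 4 C; score merges 667 nm emission intensity with signal to noise over three replicate slides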
[20] = target: Concanavalin-A (Canavalia ensiformis) (UniProt P02866); test: ConA small-molecule binders, primary screen, artefact control for SMM control protein annotation, biochemical, small-molecule microarray, Alexa647 label, 635 nm (AID 1127); conditions: ConA-A647 binding fluorescence, higher = more signal;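 further: z combines 667 nm emission intensity with signal-to-noise across three replicate slides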
Sequence of Concanavalin-A (Canavalia ensiformis) (P02866 whole entry, looked up): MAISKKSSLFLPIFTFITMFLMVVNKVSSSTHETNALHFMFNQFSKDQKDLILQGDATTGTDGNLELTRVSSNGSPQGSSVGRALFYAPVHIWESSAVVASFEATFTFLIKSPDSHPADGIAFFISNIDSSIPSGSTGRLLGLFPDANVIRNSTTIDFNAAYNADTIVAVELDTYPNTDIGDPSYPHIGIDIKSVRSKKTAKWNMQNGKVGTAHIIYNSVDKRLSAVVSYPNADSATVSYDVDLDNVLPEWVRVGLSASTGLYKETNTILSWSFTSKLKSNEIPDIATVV

SMILES | composite z-score [1] | z-score [2] | composite z-score [3] | composite z-score [4] | composite z-score [5] | composite z-score [6] | composite z-score [7] | composite z-score [8] | composite z-score [9] | composite z-score [10] | composite z-score [11] | composite Z-score [12] | composite z-score [13] | composite z-score [14] | composite z-score [15] | composite z-score [16] | composite z-score [17] | composite z-score [18] | composite z-score [19] | composite z-score [20]
C[C@]1(C(=O)O)c2ccccc2C(=O)N(Cc2ccccc2)[C@H]1c1ccc(CO)cc1 | -0.633 | -0.413 | -2.19 | 0.139 | 1.2 | -0.204 | -0.291 | 0.562 | -0.0514 | -1.04 | -0.408 | 0.174 (inactive) | -0.236 | -0.0859 | 0.756 | 0.096 | -0.581 | -1.45 | -1.48 | -1.34
CC(C)NC(=O)[C@@]1(C)c2ccccc2C(=O)N(C(C)C)[C@H]1c1ccc(CO)cc1 | -0.609 | -0.593 | -3.05 | -0.614 | -0.0732 | -0.296 | -0.154 | -0.435 | -1.97 | -0.43 | 0.177 | 0.22 (inactive) | -0.471 | -0.132 | 0.541 | 2.61 | -0.217 | 0.121 | -2.33 | -0.233
O=C(CS)NCCCCCCNC(=O)[C@H]1C[C@H]2C(=O)N[C@@H](Cc3ccccc3)C(=O)N2[C@H]1c1cccc(OCCO)c1 | 1.37 | -0.963 | 1.23 | 1.79 | 0.0164 | 0.0066 | 0.676 | 0.897 | 1.38 | 2.44 | -0.428 | 0.131 (inactive) | 0.605 | -0.084 | 0.684 | 2.21 | 0.519 | 1.29 | 1.24 | 0.892
CO[C@H]1O[C@H](CO)[C@@H](OC(=O)Nc2ccc(Oc3ccccc3)cc2)[C@H](OC(=O)Nc2ccccc2-c2ccccc2)[C@@H]1OC(=O)Nc1ccccc1-c1ccccc1 | 1.02 | -3.19 | 0.242 | 2.17 | 0.409 | -0.0667 | 0.256 | 1.74 | 1.27 | 1.52 | 0.814 | -0.098 (inactive) | 0.182 | 0.247 | 0.482 | 2.31 | 1.09 | 1.32 | -0.139 | 1.14
O=C(O)[C@H](Cc1ccccc1)n1cc(-c2ccccn2)nn1 | 0.55 | 0.107 | -0.0097 | 0.429 | 0.33 | -0.152 | -0.0866 | -0.0827 | 0.524 | 0.35 | 0.672 | -0.341 (inactive) | -0.0311 | -0.1 | 0.285 | 0.383 | 0.132 | 0.614 | 0.129 | 0.862
